Sampled rows, rich in hits. Any-hit rate of the full collection: about 10%.
JMJD2A Tudor: inhibitors of human JMJD2A Tudor domain; actives 4.4% (n = 390,000); Potency, µM (series often up to 114 µM), actives largely listed as inhibitors; O75164; AlphaScreen JMJD2A-Tudor / H3K4me3 peptide binding; also: nearly all actives have a fitted effect of over 50% in size
HP1b chromo inh: blocks HP1-beta chromodomain binding to methylated histone tails. AID 540317. Potency, µM (highest dose often 114 µM), usual class: inhibitors. actives 0.56% (n = 390,000). P83916. AlphaScreen HP1-beta / biotin-H3K9me3 peptide binding; also: nearly all actives have a fitted effect of over 70% in size
Target sequence (P83916 whole entry, looked up): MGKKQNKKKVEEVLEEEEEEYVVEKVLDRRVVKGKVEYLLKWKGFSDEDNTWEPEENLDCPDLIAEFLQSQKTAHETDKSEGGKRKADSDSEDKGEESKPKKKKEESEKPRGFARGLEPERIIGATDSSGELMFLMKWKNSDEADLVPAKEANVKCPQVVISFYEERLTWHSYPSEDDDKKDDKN
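Compound inhibition of the preformed complex between 50 nM HP1-beta and 50 nM biotinylated H3K9me3 peptide was read by AlphaScreen. Buffer was PBS pH 7.4 with 0.01% Tween-20. Incubations ran 30 min at room temperature, with 10 ug/mL donor/acceptor beads.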
G9a block: blocks human histone lysine methyltransferase G9a; G9a H3K9 monomethylation, AlphaScreen, 2 h; Q96KQ7; actives 8.8% (n = 350,000); Potency, µM (doses to about 102 µM), actives largely listed as inhibitors; also: nearly all actives have a fitted effect of over 75% in size
Target sequence (Q96KQ7 913-1193 limits assumed): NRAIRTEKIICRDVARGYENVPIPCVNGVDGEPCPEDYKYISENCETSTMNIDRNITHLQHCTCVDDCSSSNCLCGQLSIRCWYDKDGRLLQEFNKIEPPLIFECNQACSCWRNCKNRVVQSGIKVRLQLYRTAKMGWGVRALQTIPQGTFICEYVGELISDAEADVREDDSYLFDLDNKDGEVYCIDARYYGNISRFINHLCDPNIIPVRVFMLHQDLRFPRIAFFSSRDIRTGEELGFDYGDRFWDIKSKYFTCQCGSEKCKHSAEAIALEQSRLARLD
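Enzyme 20 nM + cpd, 15 min RT; add b-H3K9 pep 500 nM / SAM 20 uM; 2 h RT; anti-H3K9me1 Ab 0.5 ug/mL + SA donor / anti-rabbit acceptor beads 20 ug/mL each, 10 min; AlphaScreen read.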
Six1-Eya2 inh: Six1/Eya2 interaction inhibition. AlphaScreen GST-Six1/His-Eya2 binding, biochemical; hits give low values. actives 0.56% (n = 360,000). Q15475+O00167. activity change, % (concentration not given with the values). AID 651725; in the data active = activity change below about -65%; inconclusive = mostly about -30% to -63%
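Compounds are tested against tagged Six1 and Eya2 proteins bridged by glutathione donor and nickel acceptor beads; after a one-hour incubation at 37 °C without light, AlphaScreen emission is recorded.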
BAZ2B block: blocks human BAZ2B; Potency, µM (doses to about 114 µM), usual class: inhibitors; AlphaScreen BAZ2B-H3K14Ac peptide displacement; Q9UIF8; actives 4.4% (n = 360,000); AID 504333; also: nearly all actives have a fitted effect of over 60% in size
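Protein-peptide AlphaScreen: BAZ2B 50 nM, b-H3K14Ac 50 nM, 1x PBS pH 7.4 + 0.01% Tween-20. Preincubation 30 min RT; cpd 30 min RT (top 110 uM); beads 20 min RT, light-protected.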
CtBP-E1A inh: CtBP/E1A binding inhibition. AlphaScreen GST-E1A/His-CtBP binding, 1536-well; hits give low values. activity change, % (concentration not given with the values). actives 0.49% (n = 340,000). AID 651724; in the data active = activity change below about -65%; inconclusive = mostly about -30% to -63%
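Protein mix (5X: 125 nM each GST-E1A, His-CtBP) was incubated with pinned compound 2 h at 37 deg C in dark, in 50 mM Tris pH 8.0 buffer with 300 mM NaCl. Glutathione donor and nickel acceptor beads followed; AlphaScreen signal read after 1 h.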
Large screens that a line does not name were inactive. Unless noted, calls follow the shape of the dose curve; as a rule, active = well fitted inhibition curve with a large enough effect; inconclusive = small, poorly fitted or top-dose-only effect; inactive = no such curve, though single readings can be large or run the other way.

CCc1nc2ccc(C(=O)Nc3ccc(Cl)c(Cl)c3)cn2c1N(C)Cc1ccc(OC)cc1	none (no result: JMJD2A Tudor, HP1b chromo inh, G9a block, BAZ2B block)
CCOc1ccccc1NC(=O)Cn1c(=O)n(Cc2ccccc2)c(=O)c2cccnc21	none (no result: Six1-Eya2 inh, CtBP-E1A inh)
COc1ccccc1C=NNc1nc(C)cc(=O)[nH]1	JMJD2A Tudor inconclusive (no result: G9a block, BAZ2B block)
O=C(O)c1cccc(N2C(=O)c3cccnc3C2=O)c1	none
O=C(Nc1ccccc1C(=O)NC(Cc1ccc(O)cc1)C(=O)O)c1ccccc1 (stereo unspecified)	G9a block 44.7µM
COCC(C)n1c(C)cc(C(=O)COC(=O)c2cccn2C)c1C (stereo unspecified)	CtBP-E1A inh inconclusive (no result: G9a block, BAZ2B block)
CCN(CC)c1ccc(/C=N/N2CC(=O)NC2=S)cc1	G9a block 7.9µM
Cc1cc2cc3c(cc2nc1SCc1ccc(C(=O)O)cc1)OCCO3	G9a block 50µM, BAZ2B block inconclusive
Cc1nnc2c3ccccc3nc(N3CCN(c4ccccc4)CC3)n12	none (no result: Six1-Eya2 inh, CtBP-E1A inh)
COc1cccc(C(=O)/C=C/Nc2cc(C)ccc2O)c1	JMJD2A Tudor 56µM, G9a block inconclusive, BAZ2B block inconclusive
COC(=O)c1ccc(Cc2ccc(C(=O)OC)o2)o1	G9a block inconclusive
CS/C(Nc1cc(Cl)ccc1Cl)=C(/C#N)C(=O)c1ccco1	JMJD2A Tudor inconclusive, G9a block 14µM, Six1-Eya2 inh inconclusive, BAZ2B block 56µM
COc1cc(N=Nc2cccc(S(N)(=O)=O)c2)c2ccccc2c1N	JMJD2A Tudor 13µM, HP1b chromo inh 28µM, G9a block 13µM, Six1-Eya2 inh inconclusive, BAZ2B block 13µM, CtBP-E1A inh -71
CC(O)(c1cccc(F)c1)c1nc(-c2cc(F)cc(F)c2)cs1 (stereo unspecified)	none (no result: JMJD2A Tudor, HP1b chromo inh, G9a block, BAZ2B block)
COc1ccccc1/C=C/C(=O)NCC(=O)N/N=C/c1ccccc1	none
CC(=O)Nc1ccccc1-c1nc2ccc(C(=O)N3CCN(c4ccccc4)CC3)cc2[nH]c1=O	G9a block 45µM
CC1CC1C(=O)OCC(=O)NCc1ccc(Cl)cc1 (stereo unspecified)	none
N#Cc1ccc(NC(=O)CNc2cc(S(=O)(=O)N3CCOCC3)ccc2NCC2CCCO2)cc1 (stereo unspecified)	G9a block 39.8µM
CCN1CC2=C(OC(N)=C(C#N)C2c2cccs2)/C(=C\c2cccs2)C1 (stereo unspecified)	JMJD2A Tudor inconclusive, HP1b chromo inh inconclusive, G9a block 45µM, Six1-Eya2 inh inconclusive, BAZ2B block 35µM, CtBP-E1A inh inconclusive
CCCCN=Cc1c(C)[nH]n(-c2ccccc2)c1=S	JMJD2A Tudor inconclusive, HP1b chromo inh inconclusive, G9a block 4.5µM, BAZ2B block inconclusive
O=[N+]([O-])c1ccc(N/N=C/c2sc(N3CCOCC3)nc2-c2ccccc2)c(S(=O)(=O)Nc2ccc(Cl)cc2)c1	JMJD2A Tudor inconclusive, HP1b chromo inh inconclusive, G9a block 40µM, BAZ2B block 11µM
CC(C)n1c(-c2ccc(C(C)(C)C)cc2)n[nH]c1=S	JMJD2A Tudor 28µM, G9a block 2.5µM
CCCCNc1c2c3c(cccc3n(C)c1=O)C(=O)c1ccccc1-2	none
NS(=O)(=O)c1ccc(NC(=O)C2Cc3ccccc3CN2C(=O)c2ccco2)cc1 (stereo unspecified)	JMJD2A Tudor 39.8µM, HP1b chromo inh inconclusive, G9a block 50.1µM, BAZ2B block 50.1µM
Cc1ccc(-c2c(CN3CCN(c4cc(C)ccc4C)CC3)csc2C)cc1	JMJD2A Tudor inconclusive, BAZ2B block inconclusive (no result: Six1-Eya2 inh, CtBP-E1A inh)
CCOc1ccccc1/C=N/n1c(COc2ccccc2)n[nH]c1=S	JMJD2A Tudor inconclusive, G9a block 14µM, BAZ2B block inconclusive (no result: CtBP-E1A inh)
O=C(CSc1ccc(-c2ccccc2)nn1)N1CCN(c2ccccc2)CC1	none
CCOc1ccc(C2N3CC4(C(C)C)CN2CC(C(C)C)(C3)C4=O)cc1OC (stereo unspecified)	none (no result: Six1-Eya2 inh, CtBP-E1A inh)
COc1cccc(C2CNC3(CCCC(C)C3)c3[nH]c4ccccc4c32)c1OC (stereo unspecified)	JMJD2A Tudor inconclusive, G9a block inconclusive, BAZ2B block 45µM (no result: CtBP-E1A inh)
COc1ccc(OC)c(C(=O)NC(CC(N)=O)c2ccc(N3CCCCCC3)c([N+](=O)[O-])c2)c1 (stereo unspecified)	JMJD2A Tudor inconclusive, G9a block inconclusive, BAZ2B block 50µM
O=C(Cn1c2ccccc2c(=O)c2ccccc21)Nc1cccc(F)c1	JMJD2A Tudor 16µM (no result: CtBP-E1A inh)
CCc1oc2ccccc2c1C(=O)CCN1CCCCC1	G9a block 1.41µM
CCN(CC)c1cccc(OC2=NS(=O)(=O)c3ccccc32)c1	JMJD2A Tudor 63µM, G9a block 16µM, BAZ2B block 56µM
CCSc1nn(CC(=O)Nc2cccc(Cl)c2)c(N)c1S(=O)(=O)c1ccc(OC)cc1	none (no result: Six1-Eya2 inh, CtBP-E1A inh)
CN1CCN(C(=S)NC(=O)/C=C/c2ccccc2)CC1	G9a block 50µM
CCCS(=O)(=O)N1CCN(C(=O)c2ccco2)CC1	none
O=[N+]([O-])c1ccc(Cl)cc1C=NNc1ccccn1	none (no result: G9a block, BAZ2B block)
CNC(=O)C(=O)Nc1cc2c3c(c1)C(C)C(=O)N3CCC2 (stereo unspecified)	G9a block 1.41µM (no result: CtBP-E1A inh)
S=c1[nH]nc(COc2ccc(Cl)cc2)n1Cc1ccccc1	G9a block inconclusive
COc1ccc(C2/C(=C(\O)c3cc(C)ccc3C)C(=O)C(=O)N2CCN(C)C)cc1OC (stereo unspecified)	none
COc1ccccc1N1CCN(c2ncnc3c2cnn3-c2ccc(C)cc2)CC1	none (no result: Six1-Eya2 inh, CtBP-E1A inh)
NC(=O)CSc1nnc(-c2cccc(S(=O)(=O)N3CCOCC3)c2)n1C1CCCCCC1	JMJD2A Tudor inconclusive
Cc1nccn1CCc1n[nH]c(=S)n1Cc1ccccc1	JMJD2A Tudor 40µM, G9a block 2µM
Cc1ccc(-n2nc3c(c2NC(=O)/C=C\c2ccc4c(c2)OCO4)CSC3)c(C)c1	none
Cc1c(Cc2ccccc2)sc(NC(=O)c2ccco2)c1C(N)=O	none
O=C(Cn1nc(Cc2ccncc2)c2ccccc2c1=O)N1CCc2ccccc2C1	G9a block inconclusive, CtBP-E1A inh -68
CSc1ncc(Cl)c(C(=O)N(Cc2ccc(N(C)C)cc2)Cc2ccco2)n1	JMJD2A Tudor 22µM, HP1b chromo inh inconclusive, G9a block 13µM, BAZ2B block 18µM (no result: Six1-Eya2 inh, CtBP-E1A inh)
CC(OC(=O)CCN=C1NS(=O)(=O)c2ccccc21)C(=O)N(C)c1ccccc1 (stereo unspecified)	none
COc1ccccc1-c1ccc(SCc2ccccc2)nn1	none
OC(c1ccccc1)C(Nc1ccccn1)c1ccccc1 (stereo unspecified)	none (no result: G9a block, BAZ2B block)
CCN1CCN(c2ccc(NC(=O)c3ccc4c(c3)[nH]c(=O)n4Cc3ccc(F)cc3)cc2)CC1	JMJD2A Tudor inconclusive, G9a block 50.1µM, BAZ2B block inconclusive
OC(CNCc1ccccc1)COc1ccccc1 (stereo unspecified)	none
CC(C)(C)OC(=O)CN1C(=O)S/C(=C\c2ccc(-c3cccc(C(=O)O)c3)o2)C1=O	G9a block 56.2µM, BAZ2B block inconclusive (no result: JMJD2A Tudor, HP1b chromo inh, Six1-Eya2 inh, CtBP-E1A inh)
COc1cc(CNn2cn[nH]c2=S)cc(Br)c1OCc1ccccc1F	JMJD2A Tudor inconclusive, G9a block 10µM, Six1-Eya2 inh inconclusive, BAZ2B block inconclusive
CCN(C(=O)c1sc2nc3n(c(=O)c2c1C)CCCCC3)c1ccccc1F	G9a block 8.9µM (no result: Six1-Eya2 inh, CtBP-E1A inh)
Cc1[nH]c2ccccc2c1/C=N/Nc1ccc([N+](=O)[O-])cc1	HP1b chromo inh inconclusive, G9a block 8.9µM, BAZ2B block inconclusive
